Compound activity as filed in PubChem BioAssay.
GLD-1 TGE inh: GLD-1/TGE RNA complex disruptors, primary screen, biochemical, fluorescence polarization. actives 0.44% (n = 320,000). inhibition, % at 5.96 µM. purified GLD-1 + fluorescein TGE RNA. Female germline-specific tumor suppressor gld-1 (Caenorhabditis elegans), Q17339;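 active = percent inhibition above a per-plate cutoff, the plate mean of test compounds plus 3 SD, cut at about 30% in these data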;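 also: 0% = DMSO wells with GLD-1 and probe and 100% = wells lacking GLD-1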
Target sequence (Q17339 whole entry, looked up): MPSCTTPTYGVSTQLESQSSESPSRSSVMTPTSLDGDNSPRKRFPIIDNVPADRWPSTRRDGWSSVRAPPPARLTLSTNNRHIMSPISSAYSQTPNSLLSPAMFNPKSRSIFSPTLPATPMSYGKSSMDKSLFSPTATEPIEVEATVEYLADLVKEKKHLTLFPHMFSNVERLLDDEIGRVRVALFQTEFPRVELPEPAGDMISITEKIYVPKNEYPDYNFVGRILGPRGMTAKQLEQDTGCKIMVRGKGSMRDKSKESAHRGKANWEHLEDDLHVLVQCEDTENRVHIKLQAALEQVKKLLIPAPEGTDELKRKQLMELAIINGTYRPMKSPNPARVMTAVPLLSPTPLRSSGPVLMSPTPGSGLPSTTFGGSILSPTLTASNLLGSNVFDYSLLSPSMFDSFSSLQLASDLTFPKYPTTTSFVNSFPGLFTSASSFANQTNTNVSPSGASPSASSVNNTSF
MEX-5 binding: MEX-5 zinc finger RNA-binding disruptors – biochemical, C. elegans, fluorescence polarization, MLPCN library, primary screen; Zinc finger protein mex-5 (Caenorhabditis elegans), Q9XUB2; MEX-5/FITC-TCR2 RNA binding; hits give low values; activity score (negative = inhibition of binding), % at 10 µM; actives 0.38% (n = 300,000); AID 1832, 2009;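 active = inhibition past about -25% in most replicates, and total fluorescence under double the plate's negative control median, limit read from the data; inconclusive = replicates evenly split on the limit, or fluorescence at least double controls; inactive = too little inhibition in most replicates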;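 also: 0% = DMSO and -100% = 5 µM competing unlabeled TCR2 RNA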
EBV gp42 inh: Epstein-Barr virus gp42 inhibitors, primary screen, biochemical, uHTS, fluorescence polarization; Glycoprotein 42 (Epstein-Barr virus (strain AG876)), Q1HVG2; Fluorescence polarization binding assay, mP read-out; inhibition, % (tested at 21.74 µM); actives 0.42% (n = 220,000); AID 1085, 2008; in the data active = inhibition above about 50%
Bcl-xL primary: inhibitors of human Bcl-xL, primary screen, biochemical, fluorescence polarization, HTS; Bcl-2-like protein 1 (Homo sapiens), Q07817; GST-Bcl-xL / FITC-Bim BH3 peptide fluorescence polarization; inhibition, % at 10.9 µM; actives 0.7% (n = 320,000); AID 2129, 2009;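 active = inhibition above the mean of all tested compounds plus 3 SD, cutoff set per campaign, cut at about 30% in these data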;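 also: 0% = DMSO wells and 100% = unlabeled Bim-BH3 peptide competitor; inhibitors lower millipolarization by displacing the labeled peptide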
MCL1 BIM primary: inhibitors of MCL1 binding to BIM-BH3, primary screen, biochemical, fluorescence polarization. Induced myeloid leukemia cell differentiation protein Mcl-1 (Homo sapiens), Q07820. GST-MCL1 / FITC-Bim-BH3 fluorescence polarization. inhibition, % at 10.9 µM. actives 0.68% (n = 320,000);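 active = inhibition above the mean inhibition of all tested compounds plus 3 SD, set per campaign, cut at about 40% in these data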;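 also: 0% = DMSO wells and 100% = unlabeled Bim-BH3 peptide control; higher means more loss of mP so more displacement of Bim peptide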
BCLXL inh confirm: Bcl-xL inhibitors blocking Bim BH3 binding, confirmation, counter-screen for MCL1 inhibitor project, biochemical, fluorescence polarization; GST-Bcl-xL / FITC-Bim BH3 peptide FP binding; shares compounds with MCL1 BIM primary; actives 54% (n = 1,700); inhibition, % at 10.9 µM;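 active = inhibition above a cutoff equal to the mean inhibition of all tested compounds plus 3 SD, cut at about 30% in these data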;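 also: 0% = DMSO wells and 100% = unlabeled Bim BH3 control peptide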
MCL1 BIM confirm: inhibitors of MCL1 binding to BIM-BH3, confirmation, biochemical, fluorescence polarization, triplicate. shares compounds with MCL1 BIM primary. GST-MCL1 / FITC-Bim-BH3 fluorescence polarization. inhibition, % at 10.9 µM. actives 61% (n = 1,700);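 active = inhibition above the average of all tested compounds plus 3 SD, cut at about 40% in these data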;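 also: 0% = DMSO wells and 100% = unlabeled Bim-BH3 control peptide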
Numbers without * were called inactive; u = inconclusive; x = not tested or not shown; + = active, no number; ! = not active in a repeat. An excerpt weighted towards active compounds, which were near 1.3% of everything screened.

SMILES | GLD-1 TGE inh | MEX-5 binding | EBV gp42 inh | Bcl-xL primary | MCL1 BIM primary | BCLXL inh confirm | MCL1 BIM confirm
CCC(=O)c1ccc(OCC(=O)N2CCN(CC(=O)Nc3ccccc3C(F)(F)F)CC2)cc1 | -1 | x | x | x | x | x | x
NCc1cc(=O)[nH]o1 | 1 | x | x | 10 | 14 | x | x
CN1CCc2cc(O)cc3c2[C@H]1Cc1ccc(O)c(O)c1-3 | 5 | -85* | x | 28 | 48* | 54* | 54*
O=C(COC(=O)Cc1ccccc1)Nc1cccnc1Cl | 10 | 0 | -9 | -1 | 0 | x | x
COc1ccc(N=Cc2c(O)n(Cc3ccccc3)c(=S)[nH]c2=O)c(OC)c1 | 4 | -57* | 90* | 7 | 4 | x | x
Cc1ccccc1NC(=O)Cc1nc(COC(=O)Cc2ccccc2)cs1 | 137* | x | x | 152* | + | 12 | 6
COC(=O)C1=C(c2ccc(F)cc2F)C[C@@H]2CC[C@H]1N2C(=O)NCCOc1ccccc1 | 13 | x | x | 11 | 119* | 6 | 0
Oc1ccc2c3c1OC1c4oc5ccccc5c4C[C@@]4(O)[C@@H](C2)N(CC2CC2)CC[C@]314 (some centres undefined) | 0 | x | x | x | x | x | x
Nc1ncc([N+](=O)[O-])s1 | 1 | x | x | 10 | 11 | x | x
C/C=C1/C[N+]2(C)CCC34C(=C(C=O)[C@H]1C[C@@H]32)Nc1ccccc14 (some centres undefined) | 8 | x | x | -3 | -19 | x | x
CC(=O)n1cc(C=C2C(=O)NC(=O)NC2=O)c2ccccc21 | 3 | -4 | x | 3 | -3 | x | x
CN1[C@@H]2CC[C@H]1CC(OC1c3ccccc3CCc3ccccc31)C2 (some centres undefined) | -1 | x | x | 0 | 4 | x | x
O=C(N/N=C/c1c(O)n(C2CCCCC2)c(=S)[nH]c1=O)c1ccccc1 | -5 | -5 | x | 0 | 10 | x | x
COC(=O)C1=C(c2c(C)noc2C)C[C@@H]2CC[C@H]1N2C(=O)NC1CCCCC1 | 0 | x | x | 5 | 11 | x | x
N#C/C=C/C#N | 5 | x | x | 6 | 0 | x | x
COc1ccc(OC)c(N=Cc2c(O)n(Cc3ccccc3)c(=S)[nH]c2=O)c1 | -5 | -47* | 19 | -5 | -11 | x | x
Cc1cc2c(C(F)(F)F)cc(=O)oc2c2c1NCCC2 | 112* | -1 | -39 | 112* | 146* | 95* | 94*
O=c1cc(C(F)(F)F)c2cc3c4c(c2o1)CCCN4CCC3 | + | u | 150* | + | + | 179* | +
Cn1cc(C=C2C(=O)NC(=O)NC2=O)c2ccccc21 | 6 | u | x | + | + | + | +
c1ccc2nc(N3CCNCC3)ccc2c1 | 5 | x | x | 2 | 6 | x | x
CC(C)(O)[C@H]1O[C@H]2CC[C@@]3(C)[C@@](O)(CC[C@H]4Cc5c([nH]c6ccccc56)[C@@]43C)C2=CC1=O | 74* | -28* | 53* | 83* | 100* | 60* | 76*
CCN(CC)C(=O)c1ccc2c(c1)C1C(Cl)C(Sc3ccccc3[N+](=O)[O-])CC1C(C(=O)O)N2 (centres undefined) | 17 | -56* | 2 | 86* | 95* | 34* | 37
O=C(N/N=C/C1C(=O)NC(=S)N(c2ccccc2)C1=O)c1cc(Br)c(O)c(Br)c1 (centres undefined) | -6 | -79* | -8 | 3 | 9 | x | x
